Experimental findings from PubChem BioAssay are described below.

Test [1] can be described thus: reducers of endogenous Her2 protein level, primary screen, SKBR3 breast tumor cells, AlphaScreen, ATP viability (AID 461;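 active means Her2 level under about 52% in both replicate screens, with viability over 70% of control, limit read from the data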;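 on Her2 level: lower value means less Her2 protein in the cells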;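 on viability: percent of carrier control wells set as 100% viability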). Particulars: 18-24 h, measured here: SKBR3 viability, ATP luminescence, at 10 µM. For orientation: In Alpha technology, singlet oxygen from a donor bead excites a nearby acceptor bead.
Test [2] concerns the target Receptor tyrosine-protein kinase erbB-2 (Homo sapiens) (UniProt P04626). The description is as above. The note with it: 18-24 h, at 10 µM, stronger effect = lower value.
Test [3] is described as follows: SK-BR-3 cell growth inhibitors, pilot screen, 24 h, human (AID 572;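 active means viability at or below 10% of carrier control in both of two separate runs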;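 further: compound exposure lasted between 18 and 24 h rather than exactly 24 h; 100% = carrier-treated control wells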). Particulars: SK-BR-3 viability, CellTiter-Glo luminescence, at 10 µM, stronger effect = lower value. For orientation: ATP-based viability assays read luminescence as a measure of living cells.
Test [4] in a line: HUVEC growth inhibition – cell-based, human, primary screen (AID 575;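 active means viability at or below 30% in both replicate assays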;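 further: 100% = median of untreated cell wells with 0.1% DMSO on each plate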). Particulars: HUVEC proliferation, CellTiter-Glo luminescence, 72 h; at 10 µM; stronger effect = lower value.
Test [5] is described as follows: growth inhibitors of H69AR lung tumor, primary screen, human, duplicate replicates (AID 580).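 Further: 100% = mean luminescence of untreated wells and 0% = no signal.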 The note with it: H69AR lung tumor cells viability, ATP luminescence, 72 h; at 10 µM; stronger effect = lower value.
Test [6] is described as follows: reversal of MRP1-mediated doxorubicin resistance, pilot screen, H69AR cells, doxorubicin co-treatment (AID 601;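 active means viability loss from added drug above about 55%, and viability with drug at most 40%, in both replicates, limit read from the data, passing the limit was not always enough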). The note with it: CellTiter-Glo, 72 h, at 10 µM; for differential viability (reversal): stronger effect = higher value.
Test [7] can be described thus: 384-well plate pilot, post-Golgi transport modulator project, inhibition of yeast transport mutant growth (AID 636; in the data active means inhibition above about 31%). Particulars: absorbance 615 nm, about 18 h, stronger effect = higher value.
Test [8] in a line: growth suppression of yeast trafficking mutant, preliminary HTS, modulators of trafficking downstream of Golgi apparatus project, 1536-format plate, OD 615 nm (AID 637; in the data active means inhibition above about 30%). Particulars: yeast transport mutant growth, absorbance 615 nm, 18 h; stronger effect = higher value.
The nature of test [9]: OD615 S. cerevisiae growth inhibition, permissive medium, pilot counter-assay, permissive growth control for S. cerevisiae lifespan shortening project (AID 705;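 active means growth inhibition above 25% in both replicates, a cutoff set 3 SD above the mean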). Particulars: OD615, 24 h, at 10 µM, stronger effect = higher value.
The nature of test [10]: Restrictive medium S. cerevisiae growth inhibition, OD615, pilot screen of yeast lifespan reduction project, restrictive growth control (AID 706;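 active means growth inhibition above a set limit, 3 SD over mean compound inhibition, in both replicates, cut at about 43% in these data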;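 further: modified DeaD lifespan yeast strain shifted to restrictive glucose medium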). Particulars: OD615, 48 h, at 10 µM, stronger effect = higher value.
Test [11] in a line: viability gain of MRP-1-high H69AR cells under doxorubicin, pilot screen, MRP-1 activator project, CellTiter-Glo, duplicate (AID 807;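 active means viability increase at or above a cutoff of the median across tested compounds plus 3 SD, cut at about 8.5% in these data, passing the limit was not always enough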;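 further: compound pretreatment 18-22 h then 72 h combined with doxorubicin; 0% = doxorubicin alone and 100% = vehicle without doxorubicin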). The note with it: H69AR viability with doxorubicin, CellTiter-Glo luminescence; at 10 µM; stronger effect = higher value.
The nature of test [12]: growth suppression of beta-catenin knockout HCT116, pilot screen, human colon tumor cells (AID 823;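 active means cell viability at or below a set limit in both duplicate runs, the limit being the all-compound median minus 4 SD, cut at about 23% in these data, passing the limit was not always enough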;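 further: 0% = wells killed by 20 µM Hyamine and 100% = untreated DMSO cell wells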). Particulars: CellTiter-Glo, 60 h, at 10 µM, stronger effect = lower value.
Test [13] in a line: growth suppression of PTEN-deleted HCT116, pilot screen, cell-based, HCT116 clonal line, CellTiter-Glo (AID 824;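 active means viability at or below 27.92% in each of two runs, the all-compound median minus 4 SD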;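 further: 0% = 20 µM Hyamine control and 100% = vehicle cell control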). Particulars: 60 h, at 10 µM, stronger effect = lower value.
Test [14] is described as follows: inhibitors of the yeast RAM network, pilot screen, dse1pr::URA3 reporter, 5-FOA selection (AID 869;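 active means inhibition over a set limit, the all-compound mean plus 3 SD, in both replicate runs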;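 further: 0% = DMSO wells with no growth and 100% = 10 µM 1-NA-PP1 with full growth; RAM network block rescues cells from 5-FOA so hits raise OD615 growth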). The note with it: S. cerevisiae dse1pr::URA3 5-FOA growth, OD615, 2 d; at 10 µM; stronger effect = higher value; strain carries analog-sensitive mutant Cbk1 kinase.
The nature of test [15]: RAM signaling pathway blockade in yeast – S. cerevisiae, Pdr1DBD-CYC8 efflux-inhibited sensitized strain, primary screen (AID 1298;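 active means RAM network inhibition above 8.4% in each of two replicates, 3 SD over the compound average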;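 further: 0% = DMSO untreated cells without growth and 100% = 10 µM 1-NA-PP1 full growth; higher means more yeast growth rescued from 5-FOA killing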). The note with it: S. cerevisiae cbk1-as DSE1-URA3 strain, 5-FOA growth OD615, 2 d; at 50 µM; stronger effect = higher value.
The mark [16] stands for this setting: H69AR cells + 2 uM doxorubicin, measured here: viability with 2 uM doxorubicin, stronger effect = lower value.
[17] abbreviates: H69AR cells, compound alone cytotoxicity.

The structures appear in SMILES notation. Inconclusive results are not listed. Active and inactive are the calls of the source.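 How the source made its calls, unless noted: active means viability at or under a set limit in both replicates, limit being median viability minus 3 SD (cut at about 48% in these data, passing the limit was not always enough); inconclusive means at or under the limit in just one replicate; inactive means at or above the limit in both replicates.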

Sequence of Receptor tyrosine-protein kinase erbB-2 (Homo sapiens) (P04626 whole entry, looked up): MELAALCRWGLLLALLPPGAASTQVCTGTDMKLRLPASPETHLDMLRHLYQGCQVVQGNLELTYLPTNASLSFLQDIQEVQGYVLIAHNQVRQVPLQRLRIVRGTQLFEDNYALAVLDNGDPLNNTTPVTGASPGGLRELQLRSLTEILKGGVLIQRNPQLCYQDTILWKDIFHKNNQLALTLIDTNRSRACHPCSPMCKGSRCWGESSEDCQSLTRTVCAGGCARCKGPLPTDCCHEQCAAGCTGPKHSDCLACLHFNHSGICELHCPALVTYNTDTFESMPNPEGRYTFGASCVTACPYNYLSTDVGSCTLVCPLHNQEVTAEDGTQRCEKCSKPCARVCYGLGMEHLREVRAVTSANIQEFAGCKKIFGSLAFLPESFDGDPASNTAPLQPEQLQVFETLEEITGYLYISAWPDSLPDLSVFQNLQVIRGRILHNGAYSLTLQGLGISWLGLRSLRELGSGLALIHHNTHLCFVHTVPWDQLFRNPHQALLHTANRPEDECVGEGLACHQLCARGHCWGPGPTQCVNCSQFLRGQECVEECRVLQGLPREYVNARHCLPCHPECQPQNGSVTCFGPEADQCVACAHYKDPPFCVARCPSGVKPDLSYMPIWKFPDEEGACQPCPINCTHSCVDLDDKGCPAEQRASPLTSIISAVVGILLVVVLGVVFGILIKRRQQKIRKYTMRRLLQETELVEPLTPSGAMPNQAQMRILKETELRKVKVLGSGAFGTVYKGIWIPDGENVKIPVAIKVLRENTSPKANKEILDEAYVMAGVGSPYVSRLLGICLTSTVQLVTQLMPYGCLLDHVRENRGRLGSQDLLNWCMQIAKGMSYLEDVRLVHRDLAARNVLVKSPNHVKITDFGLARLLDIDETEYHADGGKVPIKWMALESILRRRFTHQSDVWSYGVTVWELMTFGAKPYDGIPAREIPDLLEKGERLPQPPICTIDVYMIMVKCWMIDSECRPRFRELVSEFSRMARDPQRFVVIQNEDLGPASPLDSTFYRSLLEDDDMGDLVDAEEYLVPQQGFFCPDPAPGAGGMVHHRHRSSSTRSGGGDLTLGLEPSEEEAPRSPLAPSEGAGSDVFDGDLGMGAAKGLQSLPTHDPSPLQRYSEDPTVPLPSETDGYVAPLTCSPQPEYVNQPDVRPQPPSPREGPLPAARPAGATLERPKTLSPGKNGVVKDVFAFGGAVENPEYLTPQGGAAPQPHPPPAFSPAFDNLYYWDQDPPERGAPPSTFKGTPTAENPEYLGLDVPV

As for `CN(C)c1oc(-c2ccccc2F)nc1C#N`, the viability was 95% in test [1]; 95% (inactive) in [3]; 82.3% (inactive) in test [4]; 101% (inactive) in test [5]; 89.5% in test [6] (setting [16]); 101% in test [6] (setting [17]). Further, the viability in test [12] was 112% (inactive); in test [13], 106% (inactive). Further, in [2], the Her2 level was 99.5% (inactive). The differential viability (reversal) in test [6] (H69AR cells + 2 uM doxorubicin) was 11.8% (inactive). Besides, the values for the inhibition in test [7], in test [8] and in test [14] were -2.8% (inactive), 6.56% (inactive) and 0.58% (inactive), respectively. The growth inhibition is -11.3% (inactive) in [9] and -2.67% (inactive) in test [10]. For the same compound, the viability increase in [11] is -0.62% (inactive). In addition, in test [15], the RAM network inhibition was 3.09% (inactive).
For `COC(=O)c1ccc(-n2nnnc2SCc2nn[nH]n2)cc1`, the viability was 77% in [1]; 77% (inactive) in test [3]; 107% (inactive) in test [4]; 114% (inactive) in test [5]; 91.7% in test [6] (setting [16]); 114% in test [6] (setting [17]). The viability was 106% (inactive) in test [12] and 100% (inactive) in test [13]. Moreover, the Her2 level in test [2] was 135% (inactive). Moreover, the differential viability (reversal) in test [6] (H69AR cells + 2 uM doxorubicin) was 21.8% (inactive). Besides, the inhibition is 3.21% (inactive) in test [7], -5.5% (inactive) in test [8] and 0.965% (inactive) in [14]. The growth inhibition in [9] is -0.675% (inactive); in test [10], 25.4% (inactive). The viability increase in [11] is 0.27% (inactive). The RAM network inhibition in [15] was -1.09% (inactive).
Consider `CCCS(=O)(=O)N1CCN(C(=O)c2cccnc2)CC1`, for which the viability in [1] was 97%; in test [3], 97% (inactive); in [4], 93.1% (inactive); in test [5], 106% (inactive); in test [6] (setting [16]) it was 101%; in test [6] (setting [17]), 106%. Also, the viability in [12] was 101% (inactive); in test [13] it was 95.2% (inactive). Moreover, the Her2 level in test [2] is 98.5% (inactive). For the same compound, the differential viability (reversal) in test [6] (H69AR cells + 2 uM doxorubicin) is 5.65% (inactive). For the same compound, the inhibition was -0.26% (inactive) in [7], -3.77% (inactive) in [8] and -0.345% (inactive) in [14]. The growth inhibition in test [9] is -8.47% (inactive); in [10], -15.8% (inactive). Besides, the viability increase in test [11] was 1.08% (inactive). Further, the RAM network inhibition in test [15] was 0.42% (inactive).
Regarding `COc1ccc(OC)c(C2C(C(=O)Nc3ccc(F)cc3)=C(C)Nc3nc(CCCO)nn32)c1` (stereo not given), the viability in test [1] was 101%; in [3], 101% (inactive); in [4] it was 91% (inactive); in [5], 101% (inactive); in [6] (setting [16]), 95.4%; in test [6] (setting [17]) it was 101%. Further, the viability is 99.6% (inactive) in test [12] and 99.1% (inactive) in test [13]. For the same compound, in [2], the Her2 level is 120% (inactive). Further, the differential viability (reversal) in test [6] (H69AR cells + 2 uM doxorubicin) is 5.54% (inactive). The inhibition in [7] was 0.13% (inactive); in test [8] it was -0.83% (inactive); in test [14] it was -1.06% (inactive). Moreover, the values for the growth inhibition in test [9] and in test [10] were -9.55% (inactive) and 7.19% (inactive), respectively. Moreover, in test [11], the viability increase is -0.62% (inactive). The RAM network inhibition in test [15] is -0.42% (inactive).
In the case of `Cc1nnc(SCCn2c(N3CCC(Cc4ccccc4)CC3)nc3c2c(=O)[nH]c(=O)n3C)s1`, the viability in test [1] is 82.5%; in test [3], 82.5% (inactive); in test [4], 78.1% (inactive); in [5] it was 79.4% (inactive); in test [6] (setting [16]), 71.1%; in test [6] (setting [17]), 79.4%. Further, the viability in [12] is 78.6% (inactive); in test [13], 75.7% (inactive). The Her2 level in test [2] was 93.5% (inactive). Moreover, the differential viability (reversal) in [6] (H69AR cells + 2 uM doxorubicin) was 8.24% (inactive). For the same compound, the values for the inhibition in [7], in test [8] and in [14] were -5.21% (inactive), -5.56% (inactive) and 3.93% (inactive), respectively. The growth inhibition was -2.44% (inactive) in test [9] and 5.62% (inactive) in test [10]. The viability increase in test [11] is -4.95% (inactive). For the same compound, the RAM network inhibition in test [15] is 5.98% (inactive).
As for `CCOC(=O)N1CCN(c2cc(=O)n(-c3cccc(Br)c3)c(=O)[nH]2)CC1`, the viability in test [1] is 99.5%; in [3], 99.5% (inactive); in [4] it was 94.4% (inactive); in [5] it was 103% (inactive); in test [6] (setting [16]) it was 85.5%; in [6] (setting [17]), 103%. The figures for the viability in [12] and in test [13] were 108% (inactive) and 93.5% (inactive), respectively. Moreover, the Her2 level in test [2] was 108% (inactive). Moreover, in test [6] (H69AR cells + 2 uM doxorubicin), the differential viability (reversal) is 17.2% (inactive). The inhibition is -3.2% (inactive) in test [7], -1.8% (inactive) in test [8] and 3.14% (inactive) in [14]. The growth inhibition in test [9] is -9.72% (inactive); in [10], -24.3% (inactive). Also, the viability increase in [11] was -2.79% (inactive). The RAM network inhibition in test [15] was 3.07% (inactive).
For the compound `CCCCCOc1ccc(C2NC(=O)NC2=O)cc1` (stereo not given), the viability was 97% in [1]; 97% (inactive) in test [3]; 102% (inactive) in [4]; 106% (inactive) in [5]; 88.1% in [6] (setting [16]); 106% in [6] (setting [17]). Besides, the viability in test [12] was 101% (inactive); in [13], 94.5% (inactive). Further, the Her2 level in test [2] is 109% (inactive). Also, the differential viability (reversal) in test [6] (H69AR cells + 2 uM doxorubicin) was 18.2% (inactive). Also, the inhibition was -4.93% (inactive) in test [7], -3.5% (inactive) in test [8] and 0.245% (inactive) in [14]. Moreover, the growth inhibition in [9] is -7.17% (inactive); in [10], -19.9% (inactive). Besides, the viability increase in test [11] was -1.63% (inactive). Besides, the RAM network inhibition in [15] is 1.57% (inactive).
Take `CC1(C(=O)NC2CCCCC2)CCC(=O)N1Cc1cccs1` (stereo not given): the viability in test [1] was 83%; in test [3], 83% (inactive); in test [4], 102% (inactive); in [5] it was 85.3% (inactive); in [6] (setting [16]) it was 90.5%; in [6] (setting [17]) it was 85.3%. The viability in test [12] was 102% (inactive); in test [13], 93.7% (inactive). Further, in [2], the Her2 level was 114% (inactive). Moreover, in test [6] (H69AR cells + 2 uM doxorubicin), the differential viability (reversal) was -5.18% (inactive). Further, the inhibition was 2.31% (inactive) in [7], 8.83% (inactive) in test [8] and 3.65% (inactive) in test [14]. Moreover, the growth inhibition in test [9] is -4.46% (inactive); in test [10], -15.9% (inactive). Moreover, the viability increase in [11] was -0.4% (inactive). In [15], the RAM network inhibition is 1.09% (inactive).
In the case of `CCn1c(-c2cc(Br)ccc2O)n[nH]c1=S`, the viability is 99% in [1]; 99% (inactive) in test [3]; 107% (inactive) in test [4]; 98% (inactive) in test [5]; 97.6% in [6] (setting [16]); 98% in test [6] (setting [17]). Besides, the viability is 98.9% (inactive) in [12] and 96.8% (inactive) in [13]. The Her2 level in [2] is 88.5% (inactive). Also, the differential viability (reversal) in test [6] (H69AR cells + 2 uM doxorubicin) was 0.39% (inactive). For the same compound, the inhibition in test [7] is -4.59% (inactive); in test [8], 3.02% (inactive); in test [14], 1.45% (inactive). Also, the growth inhibition in [9] was -10% (inactive); in [10], -14.2% (inactive). Further, the viability increase in test [11] is -1.24% (inactive). Moreover, in [15], the RAM network inhibition was 0.78% (inactive).
For the compound `O=C(Nc1nnc(N2CCCCCC2)s1)c1cc(-c2ccc(Br)cc2)on1`, the viability was 97% in test [1]; 97% (inactive) in [3]; 99.2% (inactive) in test [4]; 99.6% (inactive) in test [5]; 86.4% in test [6] (setting [16]); 99.6% in test [6] (setting [17]). For the same compound, the viability in test [12] is 99.1% (inactive); in test [13], 95.2% (inactive). For the same compound, the Her2 level in test [2] is 106% (inactive). Moreover, the differential viability (reversal) in [6] (H69AR cells + 2 uM doxorubicin) was 13.1% (inactive). For the same compound, the inhibition was -5.13% (inactive) in test [7], 3.67% (inactive) in [8] and 1.98% (inactive) in [14]. Further, the growth inhibition was -14.6% (inactive) in test [9] and -7.24% (inactive) in [10]. Also, the viability increase in [11] is 2.89% (inactive). Moreover, the RAM network inhibition in [15] is 9.45% (inactive).

As a reminder, the viability is a read-out of living cells in per cent, often relative to untreated cells. What is called inhibition is the relative decrease from the control value, in per cent.
